In the library only some 4.3% were active in any assay of this set; here they are far more common.
Wnt act: activates Wnt/beta-catenin signaling in a reporter cell assay | activator, plate reader | activation, % at 9.35 µM | 300,000 compounds, 1.2% hits | AID 743398; in the data active = activation above about 30%, passing the limit was not always enough; inconclusive = no clear call, values can overlap the other calls
MITF TRPM1 HTS: increases MITF-driven TRPM1 promoter luciferase signal; SK-MEL-5 TRPM1-promoter luciferase, 24 h; % of positive control, neutral wells = 0; activation, % at 12.5 µM; 300,000 compounds, 0.75% hits; AID 588334;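 active = mean activation of at least 80% with every replicate also reaching 80%; inconclusive = mean reaches 80% but some replicate falls short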
MLL AF4-AF9 inh: MLL-AF4/AF9 protein interaction inhibition. 350,000 compounds, 0.47% hits. AlphaScreen, biotin-AF4 peptide binding to FLAG-AF9. AID 651704. P42568. inhibition, % at 10 µM;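 active = every replicate reaching a set inhibition limit, whatever the replicate mean, cut at about 25% in these data; inconclusive = mean inhibition reaches that limit but some replicates miss it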
esBAF inh: SWI/SNF esBAF complex inhibition. 350,000 compounds, 2% hits. reporter increase, % at 12.5 µM. mouse ES cells, Bmi1-luciferase knock-in reporter, 24 h; 100% = twice the neutral-well signal; in the data active = activation above about 40%; inconclusive = no clear call, values can overlap the other calls;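 note: a rise in the Bmi1 reporter signal indicates esBAF inhibition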
FGF22 binding: binders of recombinant human FGF22 by thermal shift; Q9HCT0; SYPRO orange fluorescence; percent of sucrose octasulfate shift, DMSO zero; activity (Tm shift, normalised), % at 9.99 µM; 340,000 compounds, 1.5% hits; AID 651658;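 active = mean Tm shift, scaled 0 neutral to 100 positive control, at about 1.3% or above, every replicate too, limit read from the data; inconclusive = no clear call, values can overlap the other calls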
Target sequence (Q9HCT0 whole entry, looked up): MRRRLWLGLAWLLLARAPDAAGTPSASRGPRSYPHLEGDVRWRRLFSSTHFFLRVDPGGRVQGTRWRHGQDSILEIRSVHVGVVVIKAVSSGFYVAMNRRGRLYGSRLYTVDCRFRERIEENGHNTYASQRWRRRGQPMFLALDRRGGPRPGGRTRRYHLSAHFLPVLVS
SMARCA2 act: activators of SMARCA2 function | MG213 cells, MMTV-luciferase reporter, dexamethasone, overnight | 370,000 compounds, 1% hits | activation, % at 9.1 µM; in the data active = activation above about 7.8%
Numbers stand for hits; – = inactive; ? = inconclusive; · = not tested or not shown.

SMILES	Wnt act	MITF TRPM1 HTS	MLL AF4-AF9 inh	esBAF inh	FGF22 binding	SMARCA2 act
O=C(NC1CCCCC1)NC12CC3CC(CC(C3)C1)C2	–	–	–	·	–	–
CC(C)c1ccc(CC(NC(=O)c2ccccc2)C(=O)NCC(=O)O)cc1 (stereo not drawn)	–	–	–	·	42.9	–
O=C(C[C@@H]1CC[C@@H]2[C@H](COC[C@@H](O)CN2Cc2ccc(C(F)(F)F)cc2)O1)NCCc1ccccc1	·	·	–	–	–	·
O=[N+]([O-])c1ccc(CSc2nnc(SCc3ccccc3)s2)cc1	–	–	–	·	44	–
COc1ccc2sc3ccccc3c(=O)c2c1	–	–	·	–	·	–
CCOC(=O)Cc1csc(NC(=O)c2cccs2)n1	·	–	·	63.5	·	–
Cc1ccccc1S(=O)(=O)N1C[C@H](O)COC[C@H]2O[C@H](CC(=O)N3CCOCC3)CC[C@@H]21	·	·	–	–	–	·
C/C(=N/NC(=O)c1ccncc1)C1=C(O)CC(C)(C)CC1=O	–	–	–	·	44.0	–
Cc1occc1-c1nnc(SCC(=O)Nc2ccc3ncccc3c2)n1-c1ccccc1	·	·	·	·	·	–
CCC(=O)Nc1cccc(NC(=S)NC(=O)c2ccc(C)cc2)c1	–	–	–	96	–	–
O=C(COc1nncc2ccccc12)Nc1ccc(F)c(F)c1	–	–	–	·	43	–
Cc1ccc(-c2cnc(-c3ccncc3)o2)cc1	·	–	·	45.3	·	–
CCc1nnc(NS(=O)(=O)c2ccc(N/C=C/C(=O)c3ccc(C)cc3)cc2)s1	–	–	·	–	·	–
OCCCn1c(-c2ccccc2)csc1=Nc1ccccc1	–	–	45	–	–	–
Cc1ccc(-c2ccc(S(=O)(=O)N3CCN(C)CC3)cc2)cc1	–	–	·	–	·	–
O=C(N[C@@H]1CC[C@@H](CCNS(=O)(=O)c2ccc(F)cc2)O[C@H]1CO)c1cccnc1	·	·	–	–	–	·
C[C@@H]1CN([C@H](C)CO)C(=O)c2cccc(NC(=O)c3ccncc3)c2O[C@H]1CN(C)Cc1ccccc1	·	·	–	–	–	·
CCOC(=O)C1CCN(C(=O)c2ccc(Cl)c(NC3=NC4CS(=O)(=O)CC4S3)c2)CC1 (stereo not drawn)	–	–	25	–	–	–
C=CCC[C@@H](Cc1ccc(F)cc1)C(=O)OC[C@@H](NC(=O)[C@@H](CC=C)CC(=O)N[C@@H](CO)Cc1ccccc1)C(C)(C)C	–	–	–	–	–	–
C(=Cc1c[nH]c2ccccc12)c1nccc2ccccc12	42	–	–	–	–	–
C[C@H](CO)N1C[C@H](C)[C@@H](CN(C)C(=O)Nc2ccc3c(c2)OCO3)Oc2ncc(C#CC3(O)CCCC3)cc2C1=O	·	·	–	60	–	·
O=C(C[C@H]1CC[C@@H]2[C@H](COC[C@H](O)CN2CCc2ccccc2)O1)N1CCC(Cc2ccccc2)CC1	·	·	–	–	–	·
C=CCN(C)CC#CCCCCl	·	·	·	·	·	–
Clc1ccc(-c2nnc(CNC3CC3)o2)cc1	–	–	–	–	43	–
COc1ccc(N2CCN(C(=O)C3CCN(S(=O)(=O)c4c(C)noc4/C=C/N(C)C)CC3)CC2)cc1	–	–	–	–	–	–
SMILES	Wnt act	MITF TRPM1 HTS	MLL AF4-AF9 inh	esBAF inh	FGF22 binding	SMARCA2 act
CCCCc1nc2cc(C(=O)N3CCCC(COC)C3)ccc2o1 (stereo not drawn)	–	–	–	62.9	–	–
Cn1cccc1C(=O)N1CCN(S(=O)(=O)c2ccc([N+](=O)[O-])cc2)CC1	·	·	·	·	·	–
CCC(=O)N1[C@@H]2c3ccc(-c4ccccc4F)c(=O)n3C[C@@H]2[C@@H](CO)[C@@H]1C(=O)NCCCN(C)C	·	·	–	·	·	·
COc1cc(C(=O)Nc2cccc(C)n2)ccc1OCC(=O)N1CCOCC1	–	–	–	–	–	–
C[C@H](CO)N1C[C@H](C)[C@H](CN(C)Cc2ccc3c(c2)OCO3)Oc2ccc(NC(=O)CCC(F)(F)F)cc2C1=O	·	·	–	–	–	·
COc1ccc(-c2ccc(C(=O)Nc3ccccc3)c3occc23)c(C)c1	–	·	–	85.6	–	–
Cc1ccc(S(=O)(=O)Nc2cccc3c2O[C@H](CN(C)CC2CCCCC2)[C@@H](C)CN([C@H](C)CO)C3=O)cc1	·	·	–	–	–	·
Cc1ccc(S(=O)(=O)N(C)C[C@@H]2OCc3ccccc3-c3ccccc3C(=O)N([C@H](C)CO)C[C@H]2C)cc1	·	·	–	–	–	·
CC(CNC(=O)c1cc(COc2c(F)cccc2F)on1)c1ccccc1 (stereo not drawn)	–	–	–	·	–	–
COCCCNC(=O)Cc1ccc(S(=O)(=O)N2CCOCC2)s1	54.6	–	–	–	–	–
N#Cc1cc2c(nc1SCc1ccccc1)CCCC2=O	49	–	·	–	·	–
CCc1cc(-c2ccc3c(c2)COc2c4ccccc4nn2-3)on1	–	–	·	–	·	–
Fc1ccc2cc(-c3cccnc3)ncc2c1	–	–	–	49.6	–	–
C[C@@H]1CN([C@@H](C)CO)C(=O)Cc2cc(NC(=O)Nc3ccc4c(c3)OCO4)ccc2O[C@H]1CN(C)CC1CCCCC1	·	·	26.8	–	–	·
O=C(O)COc1ccccc1/C=N/NC(=O)c1cc(-c2ccc(F)cc2)nc2ccccc12	–	–	–	–	1.5	–
C[C@@H](NC(=O)C[C@@H]1CC[C@H](NC(=O)C2CCOCC2)[C@@H](CO)O1)c1ccccc1	·	·	–	–	–	·
Cn1c2ccccc2c2ncn(CCC3=CCCCC3)c(=O)c21	·	·	·	74	·	–
COc1cc(/C=C2/C(=N)N3C(=NC2=O)SN=C3S(=O)(=O)C(C)C)ccc1OC(=O)c1ccco1	–	?	–	–	1.4	–
CCC(=O)N(Cc1ccco1)Cc1cc2cccc(C)c2n2nnnc12	46	–	–	·	–	–
CCC(=O)Nc1ccc2c(c1)C(=O)N(C)[C@@H]1CC[C@@H](CC(=O)NCc3ccccc3)O[C@H]1CO2	·	·	–	–	–	·
Cc1ccnc(NC(c2ccccc2)c2ccc3cccnc3c2O)c1 (stereo not drawn)	–	–	29.2	–	–	–
CCOC(=O)c1oc2cc(O)c(CC)cc2c(=O)c1-c1cscn1	–	–	–	–	–	–
CC(C)(C)Nc1nc(-c2ccc3c(c2)CCN3C(=O)C2CC2)cs1	?	·	–	95	–	–
COc1ccc(C2C3=C(CCCC3=O)Nc3nc(-c4cc(OC)c(OC)c(OC)c4)nn32)cc1OC (stereo not drawn)	–	·	·	–	·	–
O=C(O)C1Cc2ccccc2CN1C(=O)COc1ccc(Cl)cc1 (stereo not drawn)	–	–	–	–	43.3	–
SMILES	Wnt act	MITF TRPM1 HTS	MLL AF4-AF9 inh	esBAF inh	FGF22 binding	SMARCA2 act
CCCNC(=O)N1CC2(CN(CC3CCCC3)C2)c2c(n(C)c3cc(OC)ccc23)[C@H]1CO	·	·	28	·	–	·
NC(=O)CSc1nc(N)c2c3c(sc2n1)CCCCC3	·	·	·	55	·	–
CCOc1ccc(N/C=C/C(=O)c2ccc(OC)cc2)cc1	–	–	–	?	–	–
Cc1cc(Oc2ccc(=O)n(C)n2)nc(SCc2ccccc2)n1	–	–	–	·	43	–
N#Cc1c(NC(=S)NC(=O)c2ccccc2)sc2c1CCC2	–	–	–	48.7	–	–
CN(C)C(=O)C[C@H]1C=C[C@H](NC(=O)c2ccc(F)cc2)[C@@H](CO)O1	·	·	–	–	–	·
CCCCCCCC[n+]1cccc(C(=O)N(CC)CC)c1	–	–	–	·	43	–

Source: PubChem (several laboratories)
